Assay [1] can be described thus: inhibitors of TNFa-induced NFkB p65 translocation, primary screen, imaging, HUVEC, MLSMR starter and 10KST1 sets (AID 438;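 active = inhibition above 20% together with a positive visual image hit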;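 also: compound added about 3h40 before a 20 min TNFalpha stimulation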;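 as to inhibition: signal is the nuclear over cytoplasmic p65 intensity ratio per well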). As to conditions: HUVEC TNFa-induced p65 nuclear translocation; cell count: measured here: nuclei count (cytotoxicity indicator), at 2.08 µM; inhibition: at 2 µM, stronger effect = higher value, 0% TNFa-plus-vehicle, 100% no-TNFa wells.
A short description of assay [2]: inhibitors of mutant huntingtin aggregation, primary screen, imaging, exon1htt(103Q)mCFP cells, high-content imaging (AID 483;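 active = visual image review flags a hit and inhibition of aggregation exceeds 20%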;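 also: compound exposure lasted 3 days before fixation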;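 as to nuclei count: percent of the per-plate median nuclei count of sample wells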). As to conditions: exon1htt(103Q)mCFP cell line, aggregate imaging, at 2 µM; inhibition of aggregation: stronger effect = higher value; nuclei count: measured here: cell count, toxicity.
Assay [3] is described as follows: inhibitors of E-selectin induction by TNFa, primary screen, imaging, HUVEC, immunofluorescence, MLSMR starter and 10KST1 sets (AID 487;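 active = visually confirmed hit in the image check and inhibition above 20%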;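 as to inhibition: signal is fraction of cell area covered by stained E-selectin grains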;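 as to nuclei count: 100% = median nuclei count of all wells on the same plate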). As to conditions: HUVEC TNFalpha-induced E-selectin immunofluorescence imaging, at 2 µM; inhibition: stronger effect = higher value; nuclei count: measured here: cell number, toxicity.
The target in assay [4] is Voltage-gated potassium channel subunit beta-2 (Rattus norvegicus) (UniProt P62483). Put plainly: KvBeta enzyme negative modulators, primary screen, biochemical, NADPH fluorescence (AID 622;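 active = fluorescence slope higher than the sample average by over 3 SD, cut at about -0.22 in these data, passing the limit was not always enough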;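 also: slope of raw intensity against log time taken from 70 to 1610 s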). As to conditions: recombinant KvBeta, 4-cyanobenzaldehyde reduction, at 10 µM, stronger effect = higher value.
Voltage-gated potassium channel subunit beta-2 (Rattus norvegicus), sequence (P62483 whole entry, looked up): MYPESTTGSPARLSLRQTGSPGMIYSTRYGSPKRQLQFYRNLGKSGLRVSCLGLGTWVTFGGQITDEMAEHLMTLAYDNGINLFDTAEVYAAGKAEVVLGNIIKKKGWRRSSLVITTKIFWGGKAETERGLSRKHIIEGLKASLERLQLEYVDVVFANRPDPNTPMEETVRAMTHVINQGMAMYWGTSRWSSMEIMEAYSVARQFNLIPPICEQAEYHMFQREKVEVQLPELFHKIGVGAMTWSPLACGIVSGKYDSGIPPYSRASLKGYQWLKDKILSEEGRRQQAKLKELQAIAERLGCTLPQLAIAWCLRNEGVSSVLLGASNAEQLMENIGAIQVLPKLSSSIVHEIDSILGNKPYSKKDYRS
Assay [5] has the same target. As to the kind of experiment: KvBeta positive modulators, primary screen, biochemical, NADPH fluorescence (AID 623;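 active = NADPH fluorescence slope more negative than the mean of all samples by about 3 SD, 99.7% confidence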;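 also: fluorescence intensity change per second fitted from 20 to 320 s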). The note with it: Recombinant KvBeta, NADPH fluorescence decrease slope, 10 min; at 10 µM; stronger effect = lower value.
Assay [6] concerns the target Alpha-2C adrenergic receptor (Homo sapiens) (UniProt P18825). Put plainly: modulators of alpha2C/GIRK thallium flux, primary screen, cell-based, HEK293 alpha2C/GIRK1/2 (AID 624;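 active = fluorescence slope after compound addition differing from the mean of all screened samples at 99.7% confidence, in either direction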;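 also: slope of fluorescence ratio to pre-addition baseline per second over 15 to 24 s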). The note with it: thallium flux BTC fluorescence, at 10 µM, actives lie on both sides.
A short description of assay [7]: inhibitors of Sendai virus-induced IRF3 signaling, primary screen, TLR/RLR signaling modifier project, cell-based, Sendai virus stimulus, luciferase, 10K MLSCN set (AID 602276).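 Also: firefly luciferase from ISG56 promoter only with Renilla not read in this screen; 0% = Sendai virus plus DMSO and 100% = medium plus DMSO without virus.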 As to conditions: HEK293 RL24 IRF3 luciferase reporter, at 10 µM, stronger effect = higher value.
Assay [8] can be described thus: inhibitors of poly I:C-induced TLR3 signaling, primary screen, cell-based, poly I:C stimulus, luciferase, 10K MLSCN set (AID 602277;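 active = inhibition of the reporter signal at or above 50%; inactive = inhibition below 50%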). The note with it: HEK293-TLR3 RL24 IRF3 luciferase reporter, at 10 µM, stronger effect = higher value. In general terms: In a reporter assay the amount or activity of a reporter protein is the signal.

Activity calls are given as the source filed them.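 The calls were made as follows, unless noted: active = inhibition at or above 50% at 10 µM; inactive = inhibition below 50%.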

Alpha-2C adrenergic receptor (Homo sapiens), sequence (P18825 whole entry, looked up): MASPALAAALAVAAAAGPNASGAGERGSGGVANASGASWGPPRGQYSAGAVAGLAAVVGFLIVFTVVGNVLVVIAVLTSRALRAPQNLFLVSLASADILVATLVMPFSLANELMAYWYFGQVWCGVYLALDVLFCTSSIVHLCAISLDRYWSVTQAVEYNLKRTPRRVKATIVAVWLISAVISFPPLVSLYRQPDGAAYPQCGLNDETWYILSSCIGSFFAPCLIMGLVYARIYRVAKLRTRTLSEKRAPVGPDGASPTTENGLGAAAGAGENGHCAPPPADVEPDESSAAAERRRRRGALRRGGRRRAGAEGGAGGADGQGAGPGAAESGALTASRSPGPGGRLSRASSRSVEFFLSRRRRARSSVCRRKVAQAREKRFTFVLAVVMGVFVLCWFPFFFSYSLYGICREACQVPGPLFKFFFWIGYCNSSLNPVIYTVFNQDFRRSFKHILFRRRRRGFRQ

The inhibition is the change of the read-out against control, counted positive when it falls. Take `O=C(OCC(=O)N1CCCCCC1)c1cccs1`: the cell count in assay [1] came out at 295. Besides, the inhibition in assay [1] is 7.1% (inactive); in assay [3], 4.3% (inactive); in assay [7], -20.1% (inactive); in assay [8], -75.3% (inactive). The inhibition of aggregation in assay [2] is 3.3% (inactive). For the same compound, the nuclei count in assay [2] came out at 103%; in assay [3] it was 107%. The fluorescence slope in assay [4] is -0.53 (inactive). In assay [5], the NADPH fluorescence slope is -5.7e-05 (inactive). In assay [6], the slope was 0.00485 (inactive).
`Cc1cc(C)nc(SCC(=O)Nc2ccc(S(=O)(=O)Nc3nccs3)cc2)n1`: the cell count in assay [1] was determined as 312. For the same compound, the inhibition in assay [1] is 9% (inactive); in assay [3], -21.2% (inactive); in assay [7], 10% (inactive); in assay [8], 32.8% (inactive). Also, the inhibition of aggregation in assay [2] is 5.3% (inactive). Also, the nuclei count turned out to be 97.6% in assay [2] and 116% in assay [3]. For the same compound, the fluorescence slope in assay [4] is -0.383 (inactive). The NADPH fluorescence slope in assay [5] was -5.8e-05 (inactive). Besides, the slope in assay [6] is 0.00544 (inactive).
Turning to `CCc1nnc(NC(=O)CN2CCN(c3ccccc3OC)CC2)s1`, in assay [1], the cell count turned out to be 287. Also, the inhibition in assay [1] was 6.2% (inactive); in assay [3], 3.6% (inactive); in assay [7] it was 7.27% (inactive); in assay [8], 27.9% (inactive). Also, the inhibition of aggregation in assay [2] is -10% (inactive). Moreover, the nuclei count in assay [2] was 102%; in assay [3], 97.4%. Besides, the fluorescence slope in assay [4] is -0.616 (inactive). For the same compound, the NADPH fluorescence slope in assay [5] was -2e-05 (inactive). Also, the slope in assay [6] was 0.00643 (inactive).
Regarding `Cc1nnc(SCC(=O)N2CCN(S(=O)(=O)c3ccccc3)CC2)[nH]c1=O`, in assay [1], the cell count was determined as 711. In addition, the inhibition in assay [1] is 9.4% (inactive); in assay [3], -39.5% (inactive); in assay [7], 3.92% (inactive); in assay [8], 13.4% (inactive). In addition, in assay [2], the inhibition of aggregation is 7.1% (inactive). For the same compound, the nuclei count was determined as 103% in assay [2] and 127% in assay [3]. Also, the fluorescence slope in assay [4] is -0.509 (inactive). The NADPH fluorescence slope in assay [5] was -6e-05 (inactive). Also, the slope in assay [6] is 0.00552 (inactive).
For the compound `COC(=O)c1cc(Br)c(=O)n(-c2ccc(OC)cc2)c1`, the cell count in assay [1] was found to be 542. The inhibition is -0.5% (inactive) in assay [1], 25.8% (inactive) in assay [3], 12.6% (inactive) in assay [7] and 23.2% (inactive) in assay [8]. Also, the inhibition of aggregation in assay [2] is -13.6% (inactive). In addition, the nuclei count in assay [2] came to 108%; in assay [3] it was 112%. The fluorescence slope in assay [4] is -0.503 (inactive). For the same compound, the NADPH fluorescence slope in assay [5] was -3.9e-05 (inactive). The slope in assay [6] is 0.00452 (inactive).
Regarding `CCOC(=O)Cn1nc(-c2ccc(C)cc2)ccc1=O`, in assay [1], the cell count was determined as 534. The inhibition in assay [1] is -21% (inactive); in assay [3], -42.9% (inactive); in assay [7] it was -9.24% (inactive); in assay [8], -5.48% (inactive). In addition, the inhibition of aggregation in assay [2] was 31% (inactive). For the same compound, the nuclei count came out at 121% in assay [2] and 108% in assay [3]. Further, the fluorescence slope in assay [4] was -0.393 (inactive). Further, in assay [5], the NADPH fluorescence slope is -0.000149 (inactive). In assay [6], the slope was 0.00747 (inactive).
`COC(=O)c1c(-c2cccs2)csc1NC(=O)CN1CCOCC1`: the cell count in assay [1] was determined as 345. In addition, the inhibition in assay [1] was 6% (inactive); in assay [3], -22.6% (inactive); in assay [7], 16.1% (inactive); in assay [8], 3.26% (inactive). For the same compound, the inhibition of aggregation in assay [2] was -6.9% (inactive). Also, the results for the nuclei count in assay [2] and in assay [3] were 106% and 119%, respectively. In assay [4], the fluorescence slope was -0.519 (inactive). In assay [5], the NADPH fluorescence slope is -5.2e-05 (inactive). In addition, the slope in assay [6] is 0.00516 (inactive).
With `O=C(c1ccccc1)N1CCN(Cc2ccccc2Br)CC1`, the cell count in assay [1] amounted to 234. The inhibition in assay [1] is -2.5% (inactive); in assay [3], -25.8% (inactive); in assay [7], 9.36% (inactive); in assay [8], 4.59% (inactive). Moreover, in assay [2], the inhibition of aggregation is 23.9% (inactive). The nuclei count in assay [2] is 77.4%; in assay [3], 96.1%. For the same compound, in assay [4], the fluorescence slope was -0.428 (inactive). Also, the NADPH fluorescence slope in assay [5] was -4.5e-05 (inactive). Moreover, the slope in assay [6] was 0.00425 (inactive).
In the case of `O=c1[nH]c(=O)n(C2CCCCCC2)c(O)c1C=NCc1ccc(F)cc1`, the cell count in assay [1] amounted to 666. For the same compound, the inhibition is 5% (inactive) in assay [1], 3% (inactive) in assay [3], 14.6% (inactive) in assay [7] and 26.9% (inactive) in assay [8]. The inhibition of aggregation in assay [2] was 0.1% (inactive). In addition, the nuclei count in assay [2] turned out to be 109%; in assay [3], 110%. Further, the fluorescence slope in assay [4] is -0.321 (inactive). Besides, in assay [5], the NADPH fluorescence slope is 3.1e-05 (inactive). The slope in assay [6] was 0.00576 (inactive).
Regarding `COC(=O)c1cc2oc(C)cc2n1CC(=O)N(C)c1ccccc1`, the cell count in assay [1] is 370. The inhibition in assay [1] is -0.4% (inactive); in assay [3], -67.6% (inactive); in assay [7] it was 9.76% (inactive); in assay [8], 30.2% (inactive). Moreover, the inhibition of aggregation in assay [2] is -4.7% (inactive). Also, the nuclei count was 108% in assay [2] and 115% in assay [3]. For the same compound, the fluorescence slope in assay [4] was -0.347 (inactive). In assay [5], the NADPH fluorescence slope was -4.4e-05 (inactive). In addition, the slope in assay [6] was 0.00693 (inactive).
With `Cc1[nH]nc2c1C(=O)CCC2`, in assay [1], the cell count amounted to 639. The inhibition is 10.7% (inactive) in assay [1], 14.9% (inactive) in assay [3], -1.33% (inactive) in assay [7] and 0.12% (inactive) in assay [8]. Also, the inhibition of aggregation in assay [2] was 27.4% (inactive). Besides, the nuclei count in assay [2] turned out to be 96.1%; in assay [3], 95.1%. Also, in assay [4], the fluorescence slope is -0.366 (inactive). The NADPH fluorescence slope in assay [5] is -3.1e-05 (inactive). For the same compound, in assay [6], the slope is 0.00524 (inactive).
`Cc1ccc2[nH]c(=O)c(-c3noc(-c4ccncc4)n3)cc2c1`: the cell count in assay [1] amounted to 474. Moreover, the inhibition was -9.1% (inactive) in assay [1], -51% (inactive) in assay [3], 8.49% (inactive) in assay [7] and 12.4% (inactive) in assay [8]. Also, the inhibition of aggregation in assay [2] was -82.1% (inactive). In addition, the nuclei count worked out at 65% in assay [2] and 93.8% in assay [3]. In assay [4], the fluorescence slope is -0.31 (inactive). Besides, the NADPH fluorescence slope in assay [5] was -6e-05 (inactive). Besides, the slope in assay [6] was 0.0054 (inactive).
On to `C/C(=C\c1ccco1)C1C(C#N)=C(N)OC2=C1C(=O)CC(C)(C)C2` (centres undefined), for which the cell count in assay [1] stood at 595. For the same compound, the inhibition in assay [1] was -9.1% (inactive); in assay [3], -87.8% (inactive); in assay [7], 15.4% (inactive); in assay [8], 18.7% (inactive). In addition, the inhibition of aggregation in assay [2] is 11.6% (inactive). For the same compound, the values for the nuclei count in assay [2] and in assay [3] were 96.3% and 106%, respectively. In assay [4], the fluorescence slope was -0.303 (inactive). Moreover, the NADPH fluorescence slope in assay [5] was -6.3e-05 (inactive). The slope in assay [6] is 0.00426 (inactive).
`Cc1c(C(=O)NC2CCCc3ccccc32)oc2ccc(S(=O)(=O)N3CCOCC3)cc12` (centres undefined): in assay [1], the cell count came out at 500. Moreover, the inhibition in assay [1] was -3% (inactive); in assay [3], -32.9% (inactive); in assay [7] it was 17.5% (inactive); in assay [8], 14.6% (inactive). For the same compound, in assay [2], the inhibition of aggregation is 27.1% (inactive). The nuclei count in assay [2] turned out to be 76.4%; in assay [3] it was 110%. Also, the fluorescence slope in assay [4] is -0.489 (inactive). Also, the NADPH fluorescence slope in assay [5] is -6.3e-05 (inactive). In addition, the slope in assay [6] is 0.0079 (inactive).
